PubChem BioAssay
“And” between values parts separate entries of the source, which are not always exact repeats. Identical values can stand only once. The source made the active and inactive calls.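 How the source made its calls, unless noted: active means visually confirmed hit in the image check and inhibition above 20%; inconclusive means visually confirmed hit but inhibition not above 20%; inactive means no visual hit in the image check.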

How the values were obtained:
[1] = inhibitors of TNFa-induced NFkB p65 translocation, primary screen, imaging, HUVEC, MLSMR starter and 10KST1 sets (AID 438;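 active means inhibition above 20% together with a positive visual image hit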;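 further: compound added about 3h40 before a 20 min TNFalpha stimulation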;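 on inhibition: signal is the nuclear over cytoplasmic p65 intensity ratio per well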); conditions: HUVEC TNFa-induced p65 nuclear translocation; cell count: measured here: nuclei count (cytotoxicity indicator), at 2.08 µM; inhibition: at 2 µM, stronger effect = higher value, 0% TNFa-plus-vehicle, 100% no-TNFa wells
[2] = inhibitors of E-selectin induction by TNFa, primary screen, imaging, HUVEC, immunofluorescence, MLSMR starter and 10KST1 sets (AID 487); conditions: HUVEC TNFalpha-induced E-selectin immunofluorescence imaging, at 2 µM; inhibition: stronger effect = higher value; nuclei count: measured here: cell number, toxicity;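 on inhibition: signal is fraction of cell area covered by stained E-selectin grains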;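 on nuclei count: 100% = median nuclei count of all wells on the same plate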
[3] = DUSP6 inhibitors restoring Erk phosphorylation by chemical complementation, primary imaging in DUSP6-transfected HeLa (AID 609;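 active means compounds giving at least 50% inhibition in the cell-based MKP-3 phosphatase rescue imaging test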;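 on inhibition: phospho-Erk level distribution per well compared with pooled transfected vehicle control wells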); conditions: HeLa MKP-3 transfected, phospho-Erk imaging KS statistic, at 10 µM, cells stimulated with TPA for 15 min
[4] = target: Dual specificity protein phosphatase 6 (Homo sapiens) (UniProt Q16828); assay: as above; conditions: HeLa MKP-3 transfected, phospho-Erk imaging KS statistic; at 10 µM; stronger effect = higher value; cells stimulated with TPA for 15 min
[5] = target: Voltage-gated potassium channel subunit beta-2 (Rattus norvegicus) (UniProt P62483); assay: KvBeta enzyme negative modulators, primary screen, biochemical, NADPH fluorescence (AID 622;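 active means fluorescence slope higher than the sample average by over 3 SD, cut at about -0.22 in these data, passing the limit was not always enough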;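 further: slope of raw intensity against log time taken from 70 to 1610 s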); conditions: recombinant KvBeta, 4-cyanobenzaldehyde reduction, at 10 µM, stronger effect = higher value
[6] = target: Voltage-gated potassium channel subunit beta-2 (Rattus norvegicus) (UniProt P62483); assay: KvBeta positive modulators, primary screen, biochemical, NADPH fluorescence (AID 623;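 active means NADPH fluorescence slope more negative than the mean of all samples by about 3 SD, 99.7% confidence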;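 further: fluorescence intensity change per second fitted from 20 to 320 s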); conditions: Recombinant KvBeta, NADPH fluorescence decrease slope, 10 min; at 10 µM; stronger effect = lower value
[7] = target: Muscarinic acetylcholine receptor M4 (Homo sapiens) (UniProt P08173); assay: compounds altering M4/GIRK thallium flux, either direction, primary screen, M4 allosteric agonist project, cell-based, HEK293 M4/GIRK, BTC-AM (AID 625;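 active means fluorescence slope after compound addition differing from the mean of all tested samples at 99.7% confidence, mostly higher but some lower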;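 further: thallium influx through GIRK channels coupled to M4 in HEK293 cells with BTC-AM dye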); conditions: at 10 µM, actives lie on both sides
[8] = inhibitors of larval lipid processing in zebrafish, primary screen, whole organism, PED6 fluorescence, gall bladder and intestine (AID 686;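 active means a full or partial loss of lipid-probe fluorescence in the fish gall bladder, intestine or both, judged by eye; inactive means no fluorescence loss, or compound toxic to the fish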;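 further: larvae 5 to 7 days old with five fish per well; signal comes from phospholipase A2 cleavage of quenched PED6 carried via bile; overnight exposure to compound and PED6 before scoring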); conditions: Zebrafish larvae PED6 lipid processing, fluorescence scoring; screened at 20 µM (by protocol)
[9] = inhibitors of Chlamydomonas gravitaxis, primary screen, whole organism, Chlamydomonas reinhardtii, WT vs cilia-less mutant, absorbance, 96-well (AID 463189;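 active means inhibition at or above 50% relative to wild type and mutant plate controls; inactive means inhibition below 50%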;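 further: 0% = wild type cc124 cells in DMSO and 100% = ciliumless bld1 mutant cells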); conditions: OD600 absorbance, 2 days, at 10 µM, stronger effect = higher value
[10] = inhibitors of mutant huntingtin aggregation, primary screen, imaging, exon1htt(103Q)mCFP cells, high-content imaging (AID 483;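 active means visual image review flags a hit and inhibition of aggregation exceeds 20%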;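 further: compound exposure lasted 3 days before fixation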;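 on nuclei count: percent of the per-plate median nuclei count of sample wells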); conditions: exon1htt(103Q)mCFP cell line, aggregate imaging, at 2 µM; inhibition of aggregation: stronger effect = higher value; nuclei count: measured here: cell count, toxicity
[11] = target: Alpha-2C adrenergic receptor (Homo sapiens) (UniProt P18825); assay: modulators of alpha2C/GIRK thallium flux, primary screen, cell-based, HEK293 alpha2C/GIRK1/2 (AID 624;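 active means fluorescence slope after compound addition differing from the mean of all screened samples at 99.7% confidence, in either direction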;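 further: slope of fluorescence ratio to pre-addition baseline per second over 15 to 24 s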); conditions: thallium flux BTC fluorescence, at 10 µM, actives lie on both sides
[12] = inhibitors of Sendai virus-induced IRF3 signaling, primary screen, TLR/RLR signaling modifier project, cell-based, Sendai virus stimulus, luciferase, 10K MLSCN set (AID 602276;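 active means inhibition at or above 50% at 10 µM; inactive means inhibition below 50%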;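 further: firefly luciferase from ISG56 promoter only with Renilla not read in this screen; 0% = Sendai virus plus DMSO and 100% = medium plus DMSO without virus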); conditions: HEK293 RL24 IRF3 luciferase reporter, at 10 µM, stronger effect = higher value
[13] = inhibitors of poly I:C-induced TLR3 signaling, primary screen, cell-based, poly I:C stimulus, luciferase, 10K MLSCN set (AID 602277;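 active means inhibition of the reporter signal at or above 50%; inactive means inhibition below 50%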); conditions: HEK293-TLR3 RL24 IRF3 luciferase reporter, at 10 µM, stronger effect = higher value
[14] = measured here: cell density z-score
[15] = measured here: nuclear c-Myc green intensity z-score
[16] = measured here: nuclear pErk red intensity z-score, stronger effect = higher value

Chain of Dual specificity protein phosphatase 6 (Homo sapiens) (Q16828 whole entry, looked up): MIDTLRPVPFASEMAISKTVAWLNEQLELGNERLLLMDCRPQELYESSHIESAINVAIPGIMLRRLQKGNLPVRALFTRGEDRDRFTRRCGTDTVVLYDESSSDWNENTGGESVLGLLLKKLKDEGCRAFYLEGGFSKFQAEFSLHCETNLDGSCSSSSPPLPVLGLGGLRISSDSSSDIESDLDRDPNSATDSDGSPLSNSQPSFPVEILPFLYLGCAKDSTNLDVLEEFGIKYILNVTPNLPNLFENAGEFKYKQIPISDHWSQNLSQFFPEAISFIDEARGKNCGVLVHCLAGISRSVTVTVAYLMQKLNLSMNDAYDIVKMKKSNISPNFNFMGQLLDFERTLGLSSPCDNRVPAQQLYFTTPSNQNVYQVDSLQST
Chain of Voltage-gated potassium channel subunit beta-2 (Rattus norvegicus) (P62483 whole entry, looked up): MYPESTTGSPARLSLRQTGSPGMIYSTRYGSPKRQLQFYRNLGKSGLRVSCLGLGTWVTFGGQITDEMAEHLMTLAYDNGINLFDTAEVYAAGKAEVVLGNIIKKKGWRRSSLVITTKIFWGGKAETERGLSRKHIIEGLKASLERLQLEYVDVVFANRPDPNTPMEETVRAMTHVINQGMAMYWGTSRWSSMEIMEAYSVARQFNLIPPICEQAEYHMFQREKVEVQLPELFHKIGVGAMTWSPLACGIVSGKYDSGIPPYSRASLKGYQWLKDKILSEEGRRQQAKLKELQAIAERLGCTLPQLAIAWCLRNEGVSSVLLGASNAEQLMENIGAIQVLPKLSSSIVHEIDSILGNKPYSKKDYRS
Chain of Alpha-2C adrenergic receptor (Homo sapiens) (P18825 whole entry, looked up): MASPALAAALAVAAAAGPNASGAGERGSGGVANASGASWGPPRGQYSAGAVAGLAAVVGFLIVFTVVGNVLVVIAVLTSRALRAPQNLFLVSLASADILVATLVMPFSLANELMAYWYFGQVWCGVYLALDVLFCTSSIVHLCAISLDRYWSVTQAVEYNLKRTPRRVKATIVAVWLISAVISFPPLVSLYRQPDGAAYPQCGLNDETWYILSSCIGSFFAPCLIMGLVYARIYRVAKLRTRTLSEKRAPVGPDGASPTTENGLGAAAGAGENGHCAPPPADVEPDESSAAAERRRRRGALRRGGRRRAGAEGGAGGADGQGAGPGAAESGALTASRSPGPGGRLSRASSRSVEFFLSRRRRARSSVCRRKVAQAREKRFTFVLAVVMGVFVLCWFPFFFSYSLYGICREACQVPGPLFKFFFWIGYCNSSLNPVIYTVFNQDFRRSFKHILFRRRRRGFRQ
Chain of Muscarinic acetylcholine receptor M4 (Homo sapiens) (P08173 whole entry, looked up): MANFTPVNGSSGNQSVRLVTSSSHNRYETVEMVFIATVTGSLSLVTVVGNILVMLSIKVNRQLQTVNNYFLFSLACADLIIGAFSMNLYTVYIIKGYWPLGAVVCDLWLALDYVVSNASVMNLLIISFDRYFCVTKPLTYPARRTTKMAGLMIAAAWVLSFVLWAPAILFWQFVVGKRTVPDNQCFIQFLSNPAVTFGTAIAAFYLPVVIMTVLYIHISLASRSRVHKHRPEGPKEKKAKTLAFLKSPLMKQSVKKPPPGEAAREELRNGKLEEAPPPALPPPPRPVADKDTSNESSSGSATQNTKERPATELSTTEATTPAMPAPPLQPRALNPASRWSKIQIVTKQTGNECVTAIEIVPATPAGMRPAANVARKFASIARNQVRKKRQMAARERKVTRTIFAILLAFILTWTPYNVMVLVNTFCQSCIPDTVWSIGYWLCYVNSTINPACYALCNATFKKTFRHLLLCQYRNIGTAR

Row | Compound | cell count [1] | inhibition [1] | inhibition [2] | nuclei count [2] | z-score [3, 14] | z-score [3, 15] | z-score [3, 16] | inhibition [4] | fluorescence slope [5] | NADPH fluorescence slope [6] | fluorescence slope [7] | outcome [8] | inhibition [9] | inhibition of aggregation [10] | nuclei count [10] | slope [11] | inhibition [12] | inhibition [13]
1 | CC1(C)CC(=O)C2=C(C1)OC(N)=C(C#N)[C@@]21C(=O)N(CC(N)=O)c2ccccc21 | 375 | -8% (inactive) | -63.6% (inactive) | 114% | 0.0987 | 0.575 | -0.037 | -3.95% (inactive) | -0.464 (inactive) | -2e-05 (inactive) | 0.00604 (inactive) | inactive | -3.87% (inactive) |  |  |  |  | 
2 | CC(=O)OCC(=O)[C@@]1(O)CC[C@H]2[C@@H]3CCC4=CC(=O)CC[C@]4(C)[C@H]3C(=O)C[C@@]21C |  |  | -92.4% (inactive) | 97.4% | -1.29 | -1.69 | 0.158 | 3.59% (inactive) | -0.477 (inactive) | -6.1e-05 (inactive) |  |  | 9.11% (inactive) and 28.9% (inactive) | 16.5% (inactive) | 99.5% | 0.00575 (inactive) | 3.98% (inactive) | 27.5% (inactive)
3 | Cc1ccc(Cn2ncc3c(N4CCN(c5ccc(C)cc5)CC4)ncnc32)cc1 | 548 | -0.1% (inactive) | 2.9% (inactive) | 164% | 0.777 | 0.779 | 1.42 | 17.8% (inactive) | -0.39 (inactive) | -5.3e-05 (inactive) | 0.00638 (inactive) | inactive | -10.9% (inactive) |  |  |  |  | 
4 | C=CC(O)Cc1c(C)n[nH]c1C (configuration not stated) | 656 | -7.1% (inactive) | -59.4% (inactive) | 167% | -1.01 | -0.115 | -0.502 | -9.66% (inactive) | -0.503 (inactive) | -6.2e-05 (inactive) | 0.00568 (inactive) | inactive | 11.7% (inactive) |  |  |  |  | 
5 | O=C(NC1CCCCC1)Nn1c(-c2ccccc2)nc2ccccc2c1=O | 695 | -7.6% (inactive) | -60.6% (inactive) | 203% | -0.332 | -0.26 | 0.432 | -9.53% (inactive) | -0.473 (inactive) | -0.000129 (inactive) | 0.00473 (inactive) | inactive | 2.04% (inactive) |  |  |  |  | 
6 | CCN(CC)CC(=O)Nc1c(C)cccc1C | 642 and 715 | -6.5% (inactive) and -1% (inactive) | -39.3% (inactive) and -82.5% (inactive) | 130% and 116% | -0.149 and 1.01 | 0.72 and -0.684 | -0.101 and 0.844 | 15.3% (inactive) and 14.6% (inactive) | -0.457 (inactive) and -0.466 (inactive) | 7.7e-06 (inactive) and -5.7e-05 (inactive) |  |  |  |  |  | 0.00536 (inactive) and 0.0061 (inactive) | 11.4% (inactive) and 10.3% (inactive) | 39.6% (inactive) and 42.7% (inactive)
7 | CC1(C)Cc2c(c(-c3ccccc3)[nH]c(=O)c2C#N)CS1 | 499 | -15.7% (inactive) | -47.8% (inactive) | 131% | 1.65 | -1.74 | -0.608 | 14.7% (inactive) | -0.426 (inactive) | -2.8e-05 (inactive) | 0.0044 (inactive) | inactive | -6.24% (inactive) |  |  |  |  | 
8 | CCCc1nc(NC2CCCCC2)c(C#N)c2c1COC(C)(C)C2 | 517 | -11.1% (inactive) | -55.9% (inactive) | 114% | -0.306 | -0.0962 | -0.825 | -3.95% (inactive) | -0.492 (inactive) | -6.5e-05 (inactive) | 0.00613 (inactive) | inactive | -12.9% (inactive) |  |  |  |  | 
9 | Cn1c(=O)c2c(nc(NCC(O)CO)n2CCc2ccccc2)n(C)c1=O (configuration not stated) | 693 | 2% (inactive) | -108% (inactive) | 172% | 0.322 | -1.96 | -0.0564 | 19.8% (inactive) | -0.483 (inactive) | -1e-05 (inactive) | 0.00665 (inactive) | inactive | 24.7% (inactive) |  |  |  |  | 
10 | CCOC(=O)c1c(C)[nH]c(/C(C)=N/O)c1C | 668 | -10.2% (inactive) | -400% (inactive) | 161% | -0.0773 | -1.42 | -0.664 | 1.12% (inactive) | -0.526 (inactive) | -3.4e-05 (inactive) | 0.00562 (inactive) | inactive | 87.2% (active) |  |  |  |  | 
11 | CCN1CCc2c(C#N)c(N3CCOCC3)nc(NCCO)c2C1 | 566 | -9.7% (inactive) | -122% (inactive) | 151% | 1.19 | -1.68 | -1.24 | -9.53% (inactive) | -0.456 (inactive) | -9.7e-05 (inactive) | 0.0043 (inactive) | inactive | -3.77% (inactive) |  |  |  |  | 
12 | N#C/C(C(=O)NCc1ccccc1)=C1\SC(CCO)C(=O)N1c1ccccc1 (configuration not stated) | 501 | -3.4% (inactive) | -97.3% (inactive) | 120% | 0.0433 | 1.04 | -2.12 | 5.42% (inactive) | -0.429 (inactive) | -1.4e-05 (inactive) | 0.00513 (inactive) | inactive | -13.8% (inactive) |  |  |  |  | 
